Compound activity as filed in PubChem.
The sample as a whole holds a higher share of hits than the screen did.
Sfp inh: Sfp phosphopantetheinyl transferase inhibition | Q9F4F7 | Biochemical Sfp PPTase activity, qHTS | Potency, µM, for the others: largest response in the series, negative = inhibition, most hits filed as inhibitors | 3.5% of 310,000 active;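 also: the enzyme is Sfp with the accession as filed and its product quenches rhodamine fluorescence; 0% = enzyme reaction without inhibitor and -100% = no enzyme wells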
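Compounds were incubated with enzyme (final 15 nM) for 15 min at room temperature before substrate addition started the reaction. Fluorescence at 525 nm excitation, 598 nm emission was recorded immediately and after 30 minutes.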
G9a block: inhibitors of human histone lysine methyltransferase G9a | 8.8% of 350,000 active | Q96KQ7 | AID 504332 | G9a H3K9 monomethylation, AlphaScreen, 2 h | Potency, µM (titrated, usually from 102 µM), inactives show at the top dose activity, negative = inhibition, most hits filed as inhibitors; also: % is scaled to controls: 0 for no effect and ±100 for the full control effect; nearly all actives have a fitted effect of over 75% in size
Target sequence (Q96KQ7 913-1193 limits assumed): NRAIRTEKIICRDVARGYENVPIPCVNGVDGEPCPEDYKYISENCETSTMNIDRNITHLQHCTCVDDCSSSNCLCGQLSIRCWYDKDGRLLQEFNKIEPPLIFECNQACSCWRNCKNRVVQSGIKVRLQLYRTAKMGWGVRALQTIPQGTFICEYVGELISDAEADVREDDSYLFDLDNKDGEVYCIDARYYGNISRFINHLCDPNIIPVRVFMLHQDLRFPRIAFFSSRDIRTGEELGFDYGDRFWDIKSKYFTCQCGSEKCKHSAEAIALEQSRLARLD
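Enzyme 20 nM + cpd, 15 min RT; add b-H3K9 pep 500 nM / SAM 20 uM; 2 h RT; anti-H3K9me1 Ab 0.5 ug/mL + SA donor / anti-rabbit acceptor beads 20 ug/mL each, 10 min; AlphaScreen read.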
12-LOX inh: ALOX12 (human) lipoxygenase inhibition; Potency, µM (doses to about 108 µM), without a hit: top-dose activity change, negative = inhibition, hits mostly inhibitors; purified 12hLO, xylenol orange hydroperoxide absorbance; P18054; 1.1% of 580,000 active; AID 1671190; also: % is scaled to controls: 0 for no effect and ±100 for the full control effect
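Purified human 12hLO (150 nM final) in 25 mM Hepes, 0.01% Triton X-100, pH 7.0 was preincubated 15 min at room temperature with compound. Then 40 uM arachidonic acid was added, 30 min. Hydroperoxide was read by Fe-XO absorbance ratio 573/405 nm.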
Glioma ERSR ind: induces the endoplasmic reticulum stress response in human glioma cells; U87-MG GRP78 promoter luciferase reporter, 16 h; Potency, µM, for the others: at the top dose activation, actives largely listed as activators; 0.02% of 420,000 active; AID 602332; also: series mostly up to about 76 µM; % of control where 0% means no effect; nearly all actives have a fitted effect of over 35% in size
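Stably transfected U87-MG human glioma cells carrying a GRP78-based luminescent sensor were seeded at 1000 cells/well, pin-dosed with compounds and incubated 16 h. Luciferase reagent was then added, and end-point luminescence was read after 10 min at room temperature.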
VDR inh: inhibitors of human vitamin D receptor; P11473; VDR-SRC2-3 peptide fluorescence polarization, 2 h; Potency, µM, for inactives: max response, negative = inhibition, actives largely listed as inhibitors; 0.93% of 400,000 active; also: % is scaled to controls: 0 for no effect and ±100 for the full control effect
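Two reagent solutions held at 4 deg C in the dark were dispensed, compounds pinned at 23 nl, and the mixture incubated 2 h at room temperature. Read-out: fluorescence polarization of VDR–SRC2-3 peptide binding.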
* hit, by the source's call; [ ] = remark or other dose. Calls follow the shape of the dose curve; as a rule, active = well fitted curve in the direction sought with a large enough effect; inconclusive = small, poorly fitted or top-dose-only effect, or another doubt; inactive = no such curve, though single readings can be large; an effect the other way counts as inactive or inconclusive. Potency is read from the fitted curve at half-maximal effect.

CC1=C[C@@H](CN2CCN(c3ccccc3)CC2)[C@H](C(C)C)C[C@H]1Cc1nnc(-c2cncn2C)o1 was read as 12-LOX inh 5%.
`C=CCc1cc(Cl)ccc1OCCn1ccnc1` gave Sfp inh -27%, G9a block 7.1µM*, 12-LOX inh inconclusive, Glioma ERSR ind -5% and VDR inh -19%.
O=C(CNC(=O)c1ccco1)N=Nc1c(O)n(CCc2ccccc2)c2ccccc12 was read as Sfp inh inconclusive, G9a block 2%, 12-LOX inh -1%, Glioma ERSR ind -6% and VDR inh -3%.
Screening Cc1nn(C)c(C)c1NC(=O)CSc1nc(C2CC2)nc2c1cnn2-c1ccccc1 returned Sfp inh -7%, G9a block 3%[59 µM], 12-LOX inh 8%, Glioma ERSR ind -5% and VDR inh 16%.
O=C(NCc1ccnc2[nH]ccc12)c1cccc(Cl)c1 was read as 12-LOX inh 5%[176 µM].
For Cc1ccc(C)c(NC(=O)N2CCCC2c2ccccc2Cl)c1 (stereo unspecified) the results were 12-LOX inh -23%.
For CN(CC(=O)NC(N)=O)C1CCCC1 the results were 12-LOX inh 0%.
`COC(=O)C(NNc1ccccc1)(NC(=O)c1cccc(F)c1)C(F)(F)F` (stereo unspecified) gave Sfp inh inconclusive, G9a block 2.2µM*, 12-LOX inh 8%, Glioma ERSR ind -1% and VDR inh 6%.
For N[C@@H](Cc1ccccc1)C(=O)N1CCC(C(=O)N[C@@H](CCC(=O)O)C(=O)O)CC1 the results were Sfp inh -3%, G9a block 79µM*, 12-LOX inh inconclusive, Glioma ERSR ind -5% and VDR inh -3%.
COc1ccc(-c2nc3cccc(C)n3c2NCc2ccco2)cc1OC was read as Sfp inh -1%, G9a block 45µM*, 12-LOX inh inconclusive, Glioma ERSR ind 7% and VDR inh 5%.
CC(C)=C1C(=O)NN(c2ccc(F)c(Cl)c2)C1=O was read as Sfp inh 17%, 12-LOX inh 10µM*, Glioma ERSR ind -2% and VDR inh -2%.
`O=C(O)c1ccc(NC2=C(N3CCOCC3)C(=O)c3ccccc3C2=O)cc1` gave Sfp inh -2%, G9a block inconclusive, 12-LOX inh inconclusive, Glioma ERSR ind -1% and VDR inh inconclusive.
`Cn1c(-c2ccccc2)cnc1NCc1ccc(-c2ccccc2)cc1` gave Sfp inh -39%, G9a block 11µM*, 12-LOX inh inconclusive, Glioma ERSR ind 0% and VDR inh -5%.
CC(SC1=Nc2ccccc2CS1)C(=O)NC1CCCC1 (stereo unspecified) was read as 12-LOX inh 11%.
CC#CCn1cc2c3c(cccc31)[C@H](CC(C)C)N[C@H](C(=O)N1CCC(O)CC1)C2 was read as 12-LOX inh 33%[176 µM].
For COCC(=O)/C=C1\Sc2ccccc2N1C the results were Sfp inh -20%, G9a block -21%[59 µM], 12-LOX inh -10%[57.4 µM], Glioma ERSR ind 1% and VDR inh -4%.
Screening CCOC(=O)c1ccc(N2C(=O)CC(N(C)CCc3ccc(OC)c(OC)c3)C2=O)cc1 (stereo unspecified) returned Sfp inh 2%, G9a block 14µM*, 12-LOX inh inconclusive, Glioma ERSR ind 0% and VDR inh 8%.
`N#Cc1cccc(N=Cc2c(O)ccc3ccccc23)c1` gave Sfp inh -3%, G9a block 1.4µM*, 12-LOX inh -13%, Glioma ERSR ind -5% and VDR inh 0%.
COc1ccc(OC)c(CCNc2nccn(-c3ccc(C)c(C)c3)c2=O)c1 was read as G9a block 16µM*, 12-LOX inh -12%, Glioma ERSR ind -1% and VDR inh -4%.
`COc1ccc(-c2coc3cc(OC(=O)C(C)(C)C)ccc3c2=O)cc1OC` gave 12-LOX inh -1%.
For O=C(Nc1c(NCc2ccccc2)c2ccccc2oc1=O)c1ccccc1F the results were 12-LOX inh -29%.
`CN(C)CCCN(C(=O)c1ccc([N+](=O)[O-])o1)c1nc2cc3c(cc2s1)OCO3` gave Sfp inh -4%, G9a block 56µM*, 12-LOX inh 2%, Glioma ERSR ind -1% and VDR inh 7%.
`Cc1c(O)ccc(/C(Cc2ccc3ccccc3n2)=N\O)c1O` gave Sfp inh 29%, G9a block 3%[12.7 µM], 12-LOX inh -13%, Glioma ERSR ind 2% and VDR inh -10%.
COc1ccc(CC(NC(=O)c2ccc3c(c2)NC(=O)CCS3)c2ccc(OC)cc2)cc1 (stereo unspecified) was read as 12-LOX inh -30%.
O=C1Nc2ccccc2Nc2ccccc21 was read as Sfp inh -20%, G9a block 14µM*, 12-LOX inh -64%, Glioma ERSR ind -6% and VDR inh -6%.
For O=C(CC1=CCCCC1)N1CC(c2noc(C3CCCN3CC3CC3)n2)C1 (stereo unspecified) the results were 12-LOX inh 49%.
`COc1ccc(N2CCN(c3ccc(N4C(=O)COCC4=O)cc3[N+](=O)[O-])CC2)cc1` gave Sfp inh 12%, G9a block 50µM*, 12-LOX inh -1%, Glioma ERSR ind 3% and VDR inh -5%.
Screening c1ccc2c(N3CCCCC3)nc(N3CCCCC3)nc2c1 returned Sfp inh inconclusive, G9a block -11%[59 µM], 12-LOX inh -2%, Glioma ERSR ind -6% and VDR inh 18%.
Screening Cc1ccc(CNc2nc3c([nH]2)c(=O)n(C)c(=O)n3C)cc1 returned Sfp inh -9%, G9a block 45µM*, 12-LOX inh -2%, Glioma ERSR ind 1% and VDR inh -10%.
CN(C)C(=O)COc1ccc(S(=O)(=O)c2ccc(OCC(=O)N(C)C)cc2)cc1 was read as Sfp inh -1%, G9a block 50µM*, 12-LOX inh 0%, Glioma ERSR ind -2% and VDR inh 2%.
Screening COc1ccc(C2(c3ccc(O)cc3O)CC(c3ccccc3Cl)NC(=S)N2)cc1 (stereo unspecified) returned Sfp inh -3%, G9a block inconclusive, 12-LOX inh 18µM*, Glioma ERSR ind -7% and VDR inh -1%.
Cc1cc(C)nc(SCC(=O)N/N=C/c2cccc([N+](=O)[O-])c2)n1 was read as Sfp inh -1%, G9a block -23%, 12-LOX inh -19%, Glioma ERSR ind 0% and VDR inh 79µM*.
COc1ccc(NC(=O)CSc2c(C)nn(-c3nnc(C)c(=O)[nH]3)c2C)cc1 was read as Sfp inh 50µM*, G9a block 13µM*, 12-LOX inh 302%, Glioma ERSR ind -3% and VDR inh 11%.
For O=C(COC(=O)/C=C/c1ccco1)Nc1cccc([N+](=O)[O-])c1 the results were Sfp inh 32µM*, G9a block inconclusive, 12-LOX inh -31%, Glioma ERSR ind -2% and VDR inh -12%.
Cc1ccc(OCC(=O)Nc2ccc(N3CCN(C(=O)c4ccco4)CC3)cc2)cc1C was read as Sfp inh -6%, G9a block 8%[0.501 µM], 12-LOX inh -3%, Glioma ERSR ind -6% and VDR inh -8%.
